Measurements: PubChem BioAssay (NCATS)
Inconclusive results are not listed. Activity calls are given as the source filed them. The call rests on the fitted dose curve.

Target: Peroxisome proliferator-activated receptor delta (Homo sapiens) (UniProt Q03181)
Test: qHTS assay for small molecule agonists of peroxisome proliferator-activated receptor delta signaling (AID 588534);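 further: 0% = DMSO basal wells and 100% = positive control agonist at 10 µM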
Conditions: HEK293T PPARdelta-UAS-bla, beta-lactamase ratio, 18 h; series mostly up to 76.7 µM; activation: at the top concentration
Source text: NIH Chemical Genomics Center [NCGC] U.S. Environmental Protection Agency [EPA] National Institutes of Environmental Health Sciences [NIEHS] National Toxicology Program [NTP] NCGC Assay Overview The Peroxisome proliferator-activated receptors (PPARs) are lipid-activated transcription factors of the nuclear receptor superfamily with three distinct subtypes namely PPAR alpha, PPAR delta (also called PPAR beta) and PPAR gamma. All these subtypes heterodimerizes with Retinoid X receptor (RXR) and have different physiological functions. […] This role of PPAR delta implicates the potential use of its ligands in the treatment of metabolic disorders.
Compounds were screened in a titration series in 1536-well format. […] Concentration-response titration points for each compound were fitted to the Hill equation yielding concentrations of half-maximal stimulation (EC50) and maximal response (efficacy) values. qHTS protocol for PPAR-delta beta-lactamase assay in agonist mode [Step] [Parameter] [Value] [Description] 1. Reagent; 6 uL; 4000 cells/well 2. Incubation; 37 C for 5 hrs 3. Compounds; 23 nL; 0.59 nM to 92 uM 4. […] Incubation; 37 C for 18 hrs 6. Detection reagent; 1 uL of CCF4-dye 7. Incubation; RT for 2 hrs 8. Detection; Fluorescence; Envision plate reader

Peroxisome proliferator-activated receptor delta (Homo sapiens), sequence (Q03181 whole entry, looked up): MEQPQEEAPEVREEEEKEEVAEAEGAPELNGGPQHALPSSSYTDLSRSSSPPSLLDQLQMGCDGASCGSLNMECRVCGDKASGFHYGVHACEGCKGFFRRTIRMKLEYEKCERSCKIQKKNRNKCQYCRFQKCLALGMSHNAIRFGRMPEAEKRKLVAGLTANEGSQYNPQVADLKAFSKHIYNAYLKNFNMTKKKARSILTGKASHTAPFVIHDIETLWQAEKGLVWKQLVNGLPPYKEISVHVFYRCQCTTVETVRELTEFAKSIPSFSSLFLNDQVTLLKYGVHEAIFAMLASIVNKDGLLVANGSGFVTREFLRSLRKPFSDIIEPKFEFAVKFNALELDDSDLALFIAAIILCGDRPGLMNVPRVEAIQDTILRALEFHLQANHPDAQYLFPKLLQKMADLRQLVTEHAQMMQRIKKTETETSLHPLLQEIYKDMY

Compound | activation
O=[N+]([O-])c1ccc(CCO)cc1 | -4.13% (inactive)
C=CCCCCCCC=C | 6.81% (inactive)
C=C(C)C1CC=C(C)C(OC(C)=O)C1 (stereo not given) | 4.98% (inactive)
O=C(O)CCSSCCC(=O)O | 5.09% (inactive)
NC=O | 6.98% (inactive)
O=C(O)C(c1ccc(Cl)cc1)c1ccc(Cl)cc1 | -12.7% (inactive)
c1ccc2ncccc2c1 | -15% (inactive)
Nc1ccccc1[N+](=O)[O-] | 0.75% (inactive)
C=CCOC(=O)C(C)(C)OC(=O)c1cc(-n2c(=O)cc(C(F)(F)F)n(C)c2=O)ccc1Cl | -2.28% (inactive)
CC(C)Cc1nccs1 | 5.24% (inactive)
Cc1ccc(C)c([N+](=O)[O-])c1 | 17% (inactive)
CSc1nnc(C(C)(C)C)c(=O)n1N | -0.854% (inactive)
O=C=NCCCCCCN=C=O | -2.93% (inactive)
C/C=C\c1ccc(OC)cc1 | 9.09% (inactive)
CC1(C)CC(N)CC(C)(CN)C1 (stereo not given) | -0.343% (inactive)
Cc1ccccc1C=O | -1.44% (inactive)
Fc1ccccc1 | 10.2% (inactive)
C=C(C)C(=O)OCCC[Si](Cl)(Cl)Cl | -0.262% (inactive)
Nc1ccc(N)c2c1C(=O)c1c(N)ccc(N)c1C2=O | 2.78% (inactive)
CCOP(=O)(SC(C)CC)N1CCSC1=O (stereo not given) | -3.13% (inactive)

Compound | activation
FB(F)F | -0.872% (inactive)
Cc1ccc(N)cc1[N+](=O)[O-] | -6.49% (inactive)
COC(C)=O | 1.38% (inactive)
O=[N+]([O-])c1ccc2c(c1)Cc1ccccc1-2 | -2.87% (inactive)
CCCCCCC=O | 3.7% (inactive)
CCCCCCCCC(=O)O | 0.447% (inactive)
C=CCn1c(=O)n(CC=C)c(=O)n(CC=C)c1=O | 1.38% (inactive)
CC(C)C1(C)N=C(c2nc3ccccc3cc2C(=O)O)NC1=O (stereo not given) | -2.48% (inactive)
O=C(c1ccc(Cl)cc1)c1ccc(Cl)cc1 | -6.77% (inactive)
CCO | 11.9% (inactive)
CCC(O)OCCCOC (stereo not given) | 4.52% (inactive)
CCNc1nc(NC(C)C)nc(SC)n1 | -4.54% (inactive)
FC(F)(F)c1ccccc1Cl | 1.82% (inactive)
C#CCOC(=O)[C@@H](C)Oc1ccc(Oc2ncc(Cl)cc2F)cc1 | -11.4% (inactive)
Cc1cc(C)c(N)c(Cl)c1 | -7.19% (inactive)
Nc1cccc(O)c1 | 2.4% (inactive)
Cc1ccc(S(=O)(=O)NC2CCCCC2)cc1 | 7.76% (inactive)
O=C1CCC(C2CCCCC2)CC1 | 1.85% (inactive)
C=C(C)C(=O)OCCCCCCCCCCCC | 4.53% (inactive)
COC(=O)c1c(C(F)F)nc(C(F)(F)F)c(C2=NCCS2)c1CC(C)C | 5.83% (inactive)
